Assay outcomes (PubChem BioAssay)
GALR2 blocker – blocks the human galanin receptor 2. O43603. GALR2-expressing cells, antagonist mode. inhibition, % at 4 µM. 140,000 tested, 0.39% active. AID 828; in the data active means inhibition above about 27%;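 further: cells stimulated with galanin 1-16 at roughly its EC80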
Target sequence (O43603 whole entry, looked up): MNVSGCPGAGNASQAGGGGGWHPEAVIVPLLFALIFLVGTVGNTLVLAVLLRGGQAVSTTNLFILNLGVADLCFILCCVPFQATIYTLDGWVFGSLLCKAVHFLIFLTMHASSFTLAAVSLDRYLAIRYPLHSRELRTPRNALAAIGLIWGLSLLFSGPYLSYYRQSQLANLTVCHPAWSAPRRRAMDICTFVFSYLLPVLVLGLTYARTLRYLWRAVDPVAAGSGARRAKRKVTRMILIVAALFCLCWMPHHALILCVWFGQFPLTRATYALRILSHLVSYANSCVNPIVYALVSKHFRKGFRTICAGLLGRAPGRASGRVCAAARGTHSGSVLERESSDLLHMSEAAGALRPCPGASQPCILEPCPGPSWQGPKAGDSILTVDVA
S1P2 ag – activates the human S1P2 receptor | 97,000 tested, 0.46% active | S1P2-expressing cell line, agonist reporter read-out | activation, % at 4.5 µM | O95136; in the data active means activation above about 16%
S1P2 blocker – S1P2 (human) receptor antagonism; O95136; cell-based S1P2 antagonist assay, inhibition at 5 uM; inhibition, % at 5 µM; 97,000 tested, 0.21% active; AID 736; in the data active means inhibition above about 45%;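 further: CRE beta-lactamase reporter cells expressing human S1P2 stimulated with S1P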
PTPN22 inh 2 – inhibitors of human LYP (PTPN22) phosphatase | 96,000 tested, 0.21% active | recombinant LYP catalytic domain, DiFMUP fluorescence | AID 640 | inhibition, % at 2 µM;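 active means inhibition at 2 µM at or above a set limit, the screen mean plus 3 SD, cut at about 24% in these data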
GALR2 ag – GALR2 (human) receptor agonism. O43603. GALR2-expressing cells, agonist activation read-out. activation, % (no concentration beside the values). 140,000 tested, 0.48% active. AID 803; in the data active means activation above about 5%, passing the limit was not always enough
LYP act – LYP (human) phosphatase activation. Q9Y2R2. recombinant LYP, DiFMUP fluorescence; 0 = plate median, 100 = signal doubled. activation, % at 2 µM. 96,000 tested, 0.11% active;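 active means activation at 2 µM above a set limit, the mean plus 5 SD, cut at about 37% in these data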
PTPN22 act conf – confirmation of human LYP phosphatase activators | shares compounds with LYP act | Recombinant LYP, DIFMUP fluorescence, activation; zero set by plate's median compound well | activation, % at 2 µM | 100 tested, under 10 active | AID 1031; call rule not given here
GALR2 agon conf – GALR2 (human) agonism confirmed; activation, % at 5.6 µM; shares compounds with GALR2 ag; 460 tested, 10% active; GALR2-expressing cells, agonist activation; in the data active means activation above about 8.4%
BLA activ ctr – activates beta-lactamase reporter in GALR2 agonist counterscreen; shares compounds with GALR2 ag; CHO NFAT-bla reporter, beta-lactamase FRET activation; activation, % at 5.6 µM; 460 tested, 10% active;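 active means activation above the screen-wide mean activation plus 3 SD, cut at about 8% in these data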
A number is an active result; – = inactive; · = no result shown. Shown are actives, neighbours in structure and some others; about 1.3% of the full set was active somewhere.

SMILES	GALR2 blocker	S1P2 ag	S1P2 blocker	PTPN22 inh 2	GALR2 ag	LYP act	GALR2 agon conf	BLA activ ctr	others
CCS(=O)(=O)N1CCN(c2cccc(C)c2C)CC1	–	–	–	–	17.0	–	–	–
O=C(Cc1cc(=O)oc2cc(O)ccc12)NCC1CCC(C(=O)O)CC1 (stereo not given)	–	–	–	–	–	–	–	–
CCCCCCc1cc2cc(S(=O)(=O)c3ccc(F)c(Cl)c3)c(=O)oc2cc1O	–	·	·	·	19.3	·	26.0	50.5
O=c1[nH]ncn2cccc12	–	–	–	–	24.6	–	–	–
O=C(COC(=O)COc1ccc(Br)cc1)Nc1cccnc1Cl	–	·	·	·	34.4	·	–	–
O=C(Nc1c2c(nc3ccccc13)CCCC2)c1ccccc1Cl	–	·	·	·	–	·	·	·
CC(=O)NCC(=O)N(C)C(C(=O)Nc1ccc(C(C)C)cc1)c1ccccc1 (stereo not given)	–	–	–	–	–	–	·	·
CCOc1ccc(C(=O)N/N=C/c2ccc(-c3ccc(S(=O)(=O)Nc4ncccn4)cc3)o2)cc1	–	–	–	–	–	–	·	·
CCCCCCc1cc2cc(C(N)=O)c(=N)oc2cc1O	–	38.8	–	–	104.6	–	–	23.1
O=c1[nH]c2ccccc2nc1-c1cccs1	–	–	–	–	11.7	–	–	–
COC(=O)c1sccc1NC(=O)c1ccc(C)s1	–	–	–	–	–	43.3	·	·	PTPN22 act conf=–
CS(=O)(=O)NCCCNc1ccc(Cl)cc1[N+](=O)[O-]	–	–	–	–	58.0	–	–	–
C=CCN1C(=O)C(CC(=O)Nc2ccc(OC)cc2)N(Cc2ccco2)C1=S (stereo not given)	–	–	–	–	16.2	–	–	–
Cc1[nH]c(=S)sc1Cc1ccc(F)cc1	–	·	·	·	–	·	·	·
N#Cc1c(NC(=S)NC(=O)Cc2cccs2)sc2c1CCCCC2	–	–	–	–	–	–	·	·
O=C(Nc1ccc(S(=O)(=O)N2CCCCC2)cc1)C1CCCN(C(=O)c2ccc(Cl)cc2)C1 (stereo not given)	–	·	·	·	–	·	·	·
COC(=O)c1ccccc1NC(=O)CSc1nc(NC(=O)c2ccccc2)c2c(C)c(C)oc2n1	–	–	–	–	–	–	·	·
CC1(C)C=C(c2ccc(C=O)s2)CC(C)(C)N1	–	–	–	–	–	–	·	·
COCC(C)NC(=O)COc1ccc(Cl)cc1Cl (stereo not given)	–	–	–	–	–	–	–	–
Cc1ccc2nc(-c3ccccc3Cl)cc(C(=O)Nc3cc(C)on3)c2c1	–	–	–	–	17.4	–	–	–
O=c1oc2ccccc2cc1-c1nc2c(s1)CCc1ccccc1-2	–	·	·	·	10.4	·	–	–
CCC(C)NC(=O)COc1ccc(Br)c(C)c1 (stereo not given)	–	–	–	–	–	–	·	·
Cn1c2c(c(=O)n(C)c1=O)[C@@]1(C(=O)Nc3ccccc31)C(C#N)=C(N)O2	–	·	·	·	–	·	·	·
COC(=O)c1c(C)[nH]c(C(=O)CSc2nnnn2-c2ccccc2)c1C	–	–	–	–	99.3	–	–	–
CC1(C)C=C(c2ccc(C=O)s2)CC(C)(C)N1C=O	–	·	·	·	14.1	·	–	–
SMILES	GALR2 blocker	S1P2 ag	S1P2 blocker	PTPN22 inh 2	GALR2 ag	LYP act	GALR2 agon conf	BLA activ ctr	others
O=C(CSc1ncnc2c1cnn2CCO)Nc1cccc(C(F)(F)F)c1	–	·	·	·	–	·	·	·
O=C1CN(c2nc(-c3ccccc3)c3cc(Cl)ccc3n2)c2ccccc2N1	–	·	·	·	–	·	·	·
Cc1onc(-c2c(F)cccc2Cl)c1C(=O)OCC(=O)NC(c1ccccc1)c1ccccc1	–	–	–	–	–	–	·	·
CCNS(=O)(=O)c1cc(OC)c(Cl)cc1OC	–	·	·	·	–	·	·	·
COC(=O)c1sccc1NC(=O)c1ccc(Cl)s1	–	–	–	–	–	–	·	·
N#C/C(=C/c1ccc(N2CCOCC2)o1)c1ccc(Br)cc1	–	–	–	–	–	–	·	·
Cc1c(C(=O)N/N=C/c2ccc(-c3ccccc3[N+](=O)[O-])o2)sc(N)c1C#N	–	·	·	·	16.1	·	9.2	11.5
Cc1cc2c3c(c1)C(C)(c1ccccc1)CC(C)(C)N3C(=O)C21C(C#N)=C(N)OC2=C1C(=O)CC(C)(C)C2 (stereo not given)	–	–	–	–	18.2	–	–	15.2
O=C(NC(C(=O)N/N=C/c1c2ccccc2cc2ccccc12)c1n[nH]c(=O)c2ccccc12)c1ccccc1 (stereo not given)	–	–	–	–	–	–	·	·
CCn1c(=O)cc(OCC(=O)Nc2cccnc2)c2ccccc21	–	–	–	–	–	–	·	·
COc1ccc(-c2n[nH]c(C)c2-c2cc(OC)ccc2O)cc1	–	–	–	–	–	–	–	–
CCOC(=O)c1sc(NC(=O)Nc2ccccc2Cl)cc1C	–	·	·	·	12.8	·	–	–
Cc1ccccc1Nc1nc(-c2sc(NC(=O)c3ccccc3)nc2C)cs1	–	–	–	–	18.9	–	–	–
CCOC(=O)C1=C(O)/C(=C/c2ccc(OCC(=O)O)c(OC)c2)SC1=Nc1ccc(OCC)cc1	–	·	·	·	–	·	·	·
Cc1ccc(CNC(=O)c2ccc3nc4[nH]c5ccccc5c4nc3c2)cc1	–	·	·	·	13.9	·	8.7	–
Cc1cc(NC(=O)c2ccccc2Cl)no1	–	–	–	–	–	–	·	·
Nc1nnc(-c2cc3ccccc3oc2=O)s1	–	–	–	–	–	–	·	·
CCSc1ncc(C#N)c(N)n1	–	–	–	–	–	–	–	–
COc1ccc(-c2nn(-c3ccccc3)cc2/C=N/NC(=O)c2ccc3c(c2)OCO3)cc1	–	–	–	–	–	–	·	·
CCOCCCNC(=O)C1CC(=O)N(C2CCCC2)C1 (stereo not given)	–	–	–	–	27.9	–	–	–
CS(=O)(=O)N1N=C(c2ccco2)CC1c1ccc(Cl)cc1 (stereo not given)	–	·	·	·	–	·	·	·
Cc1cc2c(C)cc(=O)oc2c2c1NCCC2	–	–	–	–	13.4	–	–	–
NC(=O)c1cc(-c2ccccc2)sc1NC(=O)CN1CCCCC1	–	·	·	·	–	·	·	·
Cc1ccc(OC(=O)CCC(=O)NC(C)c2ccccc2)cc1 (stereo not given)	–	·	·	·	–	·	·	·
CCn1c(=O)cc(OCC(=O)Nc2cccc(C)n2)c2ccccc21	–	–	–	–	119.8	–	–	–
O=C(N/N=C/c1ccccc1)c1sccc1OCc1ccc(F)cc1	–	–	–	–	–	–	·	·
O=[N+]([O-])c1cccc(S(=O)(=O)NCCCN2CCOCC2)c1	–	·	·	·	–	·	·	·
CN(C)c1nc(-c2ccccc2)cc(C(F)(F)F)c1C#N	–	–	–	–	–	–	–	–
O=S(=O)(c1ccc(N2CCN(CCO)CC2)nc1)N1CCCCC1	–	–	–	–	21.5	–	–	–
N#C/C(=C\c1cn(CCOc2ccccc2F)c2ccccc12)C(=O)NCc1cccs1	–	·	·	·	9.2	·	–	–
